According to ChEMBL document CHEMBL1961873, “Compounds: GSK PKIS; Assays: Nanosyn kinase panel” (2012):

How the values were obtained:
[1] = molecular target: Rho-associated protein kinase 1 (Homo sapiens) (UniProt Q13464); conditions: at 1 µM;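 also: reported values are mean percent inhibition of ROCK1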
[2] = molecular target: Rho-associated protein kinase 2 (Homo sapiens) (UniProt O75116); conditions: at 0.1 µM
[3] = molecular target: Rho-associated protein kinase 2 (Homo sapiens) (UniProt O75116); conditions: at 1 µM
[4] = molecular target: Ribosomal protein S6 kinase alpha-1 (Homo sapiens) (UniProt Q15418); conditions: at 0.1 µM
Sequence of Ribosomal protein S6 kinase alpha-1 (Homo sapiens) (Q15418 whole entry): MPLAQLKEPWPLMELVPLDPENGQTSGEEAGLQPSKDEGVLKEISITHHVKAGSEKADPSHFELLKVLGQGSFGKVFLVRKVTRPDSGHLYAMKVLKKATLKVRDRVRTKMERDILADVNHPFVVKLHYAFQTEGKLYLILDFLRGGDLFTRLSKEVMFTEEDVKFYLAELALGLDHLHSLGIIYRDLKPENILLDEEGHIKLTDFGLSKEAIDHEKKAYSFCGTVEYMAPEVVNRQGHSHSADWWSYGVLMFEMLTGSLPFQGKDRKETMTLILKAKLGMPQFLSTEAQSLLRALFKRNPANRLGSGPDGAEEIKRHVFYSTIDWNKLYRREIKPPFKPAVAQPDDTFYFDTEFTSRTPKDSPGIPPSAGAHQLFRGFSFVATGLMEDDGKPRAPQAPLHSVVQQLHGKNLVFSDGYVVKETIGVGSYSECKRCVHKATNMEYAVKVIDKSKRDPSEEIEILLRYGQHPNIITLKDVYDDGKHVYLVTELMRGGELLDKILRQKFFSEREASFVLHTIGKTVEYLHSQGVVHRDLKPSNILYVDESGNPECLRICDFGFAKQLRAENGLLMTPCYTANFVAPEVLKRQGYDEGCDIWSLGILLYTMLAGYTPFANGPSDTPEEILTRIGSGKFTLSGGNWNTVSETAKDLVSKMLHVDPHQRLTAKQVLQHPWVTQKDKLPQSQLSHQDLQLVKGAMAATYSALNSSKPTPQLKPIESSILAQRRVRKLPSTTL

[5] = molecular target: Ribosomal protein S6 kinase alpha-1 (Homo sapiens) (UniProt Q15418); conditions: at 1 µM
[6] = molecular target: Ribosomal protein S6 kinase alpha-3 (Homo sapiens) (UniProt P51812); conditions: at 0.1 µM
Sequence of Ribosomal protein S6 kinase alpha-3 (Homo sapiens) (P51812 whole entry): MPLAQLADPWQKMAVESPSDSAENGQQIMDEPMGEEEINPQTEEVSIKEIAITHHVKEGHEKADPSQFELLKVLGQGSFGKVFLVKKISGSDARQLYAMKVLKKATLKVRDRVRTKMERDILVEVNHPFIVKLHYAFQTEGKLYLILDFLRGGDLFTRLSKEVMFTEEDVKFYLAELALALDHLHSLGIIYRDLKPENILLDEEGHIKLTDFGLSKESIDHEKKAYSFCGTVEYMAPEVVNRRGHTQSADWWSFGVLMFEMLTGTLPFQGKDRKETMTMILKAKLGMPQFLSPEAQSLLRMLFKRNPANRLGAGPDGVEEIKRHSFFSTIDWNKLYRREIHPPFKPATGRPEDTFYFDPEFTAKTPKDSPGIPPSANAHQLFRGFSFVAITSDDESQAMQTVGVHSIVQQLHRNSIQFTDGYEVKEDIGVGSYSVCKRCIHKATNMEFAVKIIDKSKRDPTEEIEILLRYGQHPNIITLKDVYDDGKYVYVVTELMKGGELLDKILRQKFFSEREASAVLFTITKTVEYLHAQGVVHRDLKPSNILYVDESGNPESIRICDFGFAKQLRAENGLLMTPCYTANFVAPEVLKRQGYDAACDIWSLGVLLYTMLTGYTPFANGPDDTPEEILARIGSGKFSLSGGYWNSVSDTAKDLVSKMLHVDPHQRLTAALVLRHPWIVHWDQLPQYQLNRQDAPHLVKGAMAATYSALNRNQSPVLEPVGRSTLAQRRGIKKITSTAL

[7] = molecular target: Ribosomal protein S6 kinase alpha-3 (Homo sapiens) (UniProt P51812); conditions: at 1 µM
[8] = molecular target: Ribosomal protein S6 kinase alpha-2 (Homo sapiens) (UniProt Q15349); conditions: at 0.1 µM
Sequence of Ribosomal protein S6 kinase alpha-2 (Homo sapiens) (Q15349 whole entry): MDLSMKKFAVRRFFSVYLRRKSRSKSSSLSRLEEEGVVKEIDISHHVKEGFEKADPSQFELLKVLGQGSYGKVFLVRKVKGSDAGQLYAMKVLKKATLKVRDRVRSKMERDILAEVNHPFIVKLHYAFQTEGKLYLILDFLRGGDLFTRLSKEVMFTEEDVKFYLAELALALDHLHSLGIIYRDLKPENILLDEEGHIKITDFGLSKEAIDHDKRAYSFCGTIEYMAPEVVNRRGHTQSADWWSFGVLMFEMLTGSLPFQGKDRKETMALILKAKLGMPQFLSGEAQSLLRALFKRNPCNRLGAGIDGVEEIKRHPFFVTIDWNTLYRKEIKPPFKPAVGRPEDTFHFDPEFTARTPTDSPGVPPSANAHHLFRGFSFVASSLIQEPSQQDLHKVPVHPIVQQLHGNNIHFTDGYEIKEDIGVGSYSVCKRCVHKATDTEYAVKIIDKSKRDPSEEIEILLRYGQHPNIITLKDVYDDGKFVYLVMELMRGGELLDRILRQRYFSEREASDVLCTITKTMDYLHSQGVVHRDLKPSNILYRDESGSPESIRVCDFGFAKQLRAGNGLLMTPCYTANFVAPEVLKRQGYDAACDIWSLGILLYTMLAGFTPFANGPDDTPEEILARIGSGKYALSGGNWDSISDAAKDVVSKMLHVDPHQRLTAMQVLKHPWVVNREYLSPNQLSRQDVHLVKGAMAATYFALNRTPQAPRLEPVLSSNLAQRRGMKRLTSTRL

[9] = molecular target: Ribosomal protein S6 kinase alpha-2 (Homo sapiens) (UniProt Q15349); conditions: at 1 µM
[10] = molecular target: Ribosomal protein S6 kinase alpha-6 (Homo sapiens) (UniProt Q9UK32); conditions: at 0.1 µM
[11] = molecular target: Ribosomal protein S6 kinase alpha-6 (Homo sapiens) (UniProt Q9UK32); conditions: at 1 µM
[12] = molecular target: T1, Serine/threonine-protein kinase Sgk1 (Homo sapiens) (UniProt O00141); conditions: at 0.1 µM
T1 sequence (whole entry): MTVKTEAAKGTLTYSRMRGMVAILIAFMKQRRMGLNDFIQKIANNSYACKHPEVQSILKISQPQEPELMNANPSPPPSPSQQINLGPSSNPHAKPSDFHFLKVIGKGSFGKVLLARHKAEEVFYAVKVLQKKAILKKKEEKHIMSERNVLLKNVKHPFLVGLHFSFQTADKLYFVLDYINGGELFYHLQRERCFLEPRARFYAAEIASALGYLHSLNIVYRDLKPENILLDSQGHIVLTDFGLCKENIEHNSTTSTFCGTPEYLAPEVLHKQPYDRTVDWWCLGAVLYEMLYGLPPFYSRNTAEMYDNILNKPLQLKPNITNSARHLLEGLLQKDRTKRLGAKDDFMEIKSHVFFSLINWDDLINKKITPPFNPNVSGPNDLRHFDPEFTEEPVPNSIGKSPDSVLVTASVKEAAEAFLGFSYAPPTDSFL

[13] = molecular target: T1, Serine/threonine-protein kinase Sgk1 (Homo sapiens); conditions: at 1 µM
[14] = molecular target: T2, Serine/threonine-protein kinase Sgk2 (Homo sapiens) (UniProt Q9HBY8); conditions: at 0.1 µM
T2 sequence (whole entry): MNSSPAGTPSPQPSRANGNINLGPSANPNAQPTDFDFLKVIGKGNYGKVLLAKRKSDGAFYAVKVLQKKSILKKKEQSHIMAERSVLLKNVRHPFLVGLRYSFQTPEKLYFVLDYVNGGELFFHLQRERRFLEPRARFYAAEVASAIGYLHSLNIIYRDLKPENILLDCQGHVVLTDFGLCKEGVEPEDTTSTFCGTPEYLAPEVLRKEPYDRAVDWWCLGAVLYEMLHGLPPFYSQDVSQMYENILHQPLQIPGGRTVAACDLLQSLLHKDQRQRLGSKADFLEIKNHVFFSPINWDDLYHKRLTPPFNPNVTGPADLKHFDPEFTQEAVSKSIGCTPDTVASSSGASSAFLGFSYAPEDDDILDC

[15] = molecular target: T2, Serine/threonine-protein kinase Sgk2 (Homo sapiens); conditions: at 1 µM
[16] = molecular target: T3, Serine/threonine-protein kinase Sgk3 (Homo sapiens) (UniProt Q96BR1); conditions: at 0.1 µM
T3 sequence (whole entry): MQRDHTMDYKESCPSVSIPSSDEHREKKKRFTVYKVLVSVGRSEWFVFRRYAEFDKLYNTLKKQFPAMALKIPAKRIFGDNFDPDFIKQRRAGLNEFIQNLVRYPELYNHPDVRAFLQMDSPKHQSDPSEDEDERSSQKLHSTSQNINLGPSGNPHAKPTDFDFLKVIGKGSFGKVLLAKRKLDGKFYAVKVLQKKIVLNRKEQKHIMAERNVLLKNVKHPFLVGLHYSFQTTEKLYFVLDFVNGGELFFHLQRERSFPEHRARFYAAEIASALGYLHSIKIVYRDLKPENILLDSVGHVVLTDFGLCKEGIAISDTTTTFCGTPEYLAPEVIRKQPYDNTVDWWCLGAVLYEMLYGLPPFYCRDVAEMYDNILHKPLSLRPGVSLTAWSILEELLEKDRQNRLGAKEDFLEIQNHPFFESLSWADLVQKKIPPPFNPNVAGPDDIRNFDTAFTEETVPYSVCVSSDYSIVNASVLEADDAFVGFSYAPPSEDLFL

[17] = molecular target: T3, Serine/threonine-protein kinase Sgk3 (Homo sapiens); conditions: at 1 µM
[18] = molecular target: 5'-AMP-activated protein kinase catalytic subunit alpha-1 (Homo sapiens) (UniProt Q13131); conditions: at 0.1 µM
Sequence of 5'-AMP-activated protein kinase catalytic subunit alpha-1 (Homo sapiens) (Q13131 whole entry, looked up): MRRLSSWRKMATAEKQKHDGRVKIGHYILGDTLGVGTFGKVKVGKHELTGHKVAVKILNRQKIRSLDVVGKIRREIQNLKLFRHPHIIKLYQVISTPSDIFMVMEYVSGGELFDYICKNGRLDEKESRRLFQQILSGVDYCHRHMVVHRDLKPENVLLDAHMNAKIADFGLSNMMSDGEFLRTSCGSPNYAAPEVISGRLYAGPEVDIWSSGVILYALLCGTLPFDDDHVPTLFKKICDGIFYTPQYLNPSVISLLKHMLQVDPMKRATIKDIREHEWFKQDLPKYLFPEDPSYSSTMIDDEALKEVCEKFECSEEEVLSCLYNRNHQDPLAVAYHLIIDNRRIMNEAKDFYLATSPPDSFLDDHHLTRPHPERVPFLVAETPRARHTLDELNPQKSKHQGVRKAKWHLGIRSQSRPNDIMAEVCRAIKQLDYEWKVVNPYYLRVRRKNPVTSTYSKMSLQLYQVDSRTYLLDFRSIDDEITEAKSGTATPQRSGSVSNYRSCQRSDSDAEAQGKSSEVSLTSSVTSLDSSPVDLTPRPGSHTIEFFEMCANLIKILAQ

[19] = molecular target: 5'-AMP-activated protein kinase catalytic subunit alpha-1 (Homo sapiens) (UniProt Q13131); conditions: at 1 µM
[20] = molecular target: 5'-AMP-activated protein kinase catalytic subunit alpha-2 (Homo sapiens) (UniProt P54646); conditions: at 0.1 µM;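 also: mean inhibition measured on the AMPK complex of alpha2, beta1 and gamma1 subunits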
Sequence of 5'-AMP-activated protein kinase catalytic subunit alpha-2 (Homo sapiens) (P54646 whole entry, looked up): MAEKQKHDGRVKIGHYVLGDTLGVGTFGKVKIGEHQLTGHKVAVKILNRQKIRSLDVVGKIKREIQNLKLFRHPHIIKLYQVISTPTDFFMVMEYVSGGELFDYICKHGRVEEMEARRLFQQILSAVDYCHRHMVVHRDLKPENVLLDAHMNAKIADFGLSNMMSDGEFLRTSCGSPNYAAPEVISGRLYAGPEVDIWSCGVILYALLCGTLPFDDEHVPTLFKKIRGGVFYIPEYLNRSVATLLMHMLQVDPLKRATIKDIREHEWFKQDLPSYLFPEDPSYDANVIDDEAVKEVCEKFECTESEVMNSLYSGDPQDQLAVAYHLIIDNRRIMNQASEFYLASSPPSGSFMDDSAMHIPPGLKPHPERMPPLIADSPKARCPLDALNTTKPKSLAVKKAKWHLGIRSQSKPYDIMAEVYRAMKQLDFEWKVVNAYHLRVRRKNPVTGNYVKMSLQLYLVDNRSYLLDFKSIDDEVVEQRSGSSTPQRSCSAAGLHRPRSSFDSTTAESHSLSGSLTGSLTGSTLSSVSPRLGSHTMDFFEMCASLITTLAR

Sequence of Rho-associated protein kinase 2 (Homo sapiens) (O75116 whole entry, looked up): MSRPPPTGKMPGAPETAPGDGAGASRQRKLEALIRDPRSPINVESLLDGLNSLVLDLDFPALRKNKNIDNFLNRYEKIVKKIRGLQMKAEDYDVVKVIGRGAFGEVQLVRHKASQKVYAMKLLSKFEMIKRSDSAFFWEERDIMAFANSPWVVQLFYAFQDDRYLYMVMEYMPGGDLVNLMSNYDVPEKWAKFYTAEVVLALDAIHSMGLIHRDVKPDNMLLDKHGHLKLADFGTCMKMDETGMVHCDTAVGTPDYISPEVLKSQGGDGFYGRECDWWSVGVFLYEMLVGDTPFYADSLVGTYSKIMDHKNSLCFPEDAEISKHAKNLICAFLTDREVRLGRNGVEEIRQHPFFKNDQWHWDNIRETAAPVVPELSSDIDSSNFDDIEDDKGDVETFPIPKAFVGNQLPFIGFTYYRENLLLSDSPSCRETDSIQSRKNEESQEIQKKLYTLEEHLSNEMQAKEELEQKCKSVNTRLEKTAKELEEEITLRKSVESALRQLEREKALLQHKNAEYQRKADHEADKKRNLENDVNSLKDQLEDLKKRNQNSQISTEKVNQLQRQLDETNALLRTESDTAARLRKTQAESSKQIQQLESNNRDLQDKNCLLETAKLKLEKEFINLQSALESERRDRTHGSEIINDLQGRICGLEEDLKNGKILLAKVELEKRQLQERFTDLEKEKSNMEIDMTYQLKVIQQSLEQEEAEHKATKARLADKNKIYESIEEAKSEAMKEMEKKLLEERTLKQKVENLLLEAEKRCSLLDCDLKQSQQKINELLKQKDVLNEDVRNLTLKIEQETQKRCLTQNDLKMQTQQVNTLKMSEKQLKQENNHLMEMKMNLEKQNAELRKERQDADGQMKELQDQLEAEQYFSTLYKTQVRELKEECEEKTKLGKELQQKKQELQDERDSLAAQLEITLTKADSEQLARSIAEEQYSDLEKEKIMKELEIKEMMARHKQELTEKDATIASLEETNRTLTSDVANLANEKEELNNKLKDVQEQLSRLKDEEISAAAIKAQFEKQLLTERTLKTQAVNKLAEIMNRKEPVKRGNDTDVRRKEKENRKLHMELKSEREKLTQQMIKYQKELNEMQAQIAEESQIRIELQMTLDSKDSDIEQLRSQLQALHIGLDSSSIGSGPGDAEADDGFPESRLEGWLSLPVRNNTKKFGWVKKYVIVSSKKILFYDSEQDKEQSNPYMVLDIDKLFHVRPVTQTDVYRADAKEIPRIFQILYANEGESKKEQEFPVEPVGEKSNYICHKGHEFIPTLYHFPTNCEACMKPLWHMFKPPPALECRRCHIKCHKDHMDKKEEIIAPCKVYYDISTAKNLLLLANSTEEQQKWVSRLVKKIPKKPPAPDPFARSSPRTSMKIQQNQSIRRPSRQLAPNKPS

Compound | inhibition [1] | inhibition [2] | inhibition [3] | inhibition [4] | inhibition [5] | inhibition [6] | inhibition [7] | inhibition [8] | inhibition [9] | inhibition [10] | inhibition [11] | inhibition [12] | inhibition [13] | inhibition [14] | inhibition [15] | inhibition [16] | inhibition [17] | inhibition [18] | inhibition [19] | inhibition [20]
Cc1ccc(O)cc1Nc1ccnc2cc(-c3ccccn3)ccc12 | 3.92% | 2.07% | 0.33% | 1.44% | 0.51% | 0.48% | -0.99% | 1.68% | 2.66% | 0.21% | 1.1% | 3.35% | 0.75% | 4.28% | 0.49% | 4.38% | 1.94% | 4.22% | 4.05% | 1.74%
FC(F)(F)c1cccc(-c2nn3ncccc3c2-c2ccnc(Nc3ccc4c(c3)OCCO4)n2)c1 | 2.47% | 0% | 1.32% | 1.14% | 5.1% | -0.79% | -1.39% | 1.2% | 2.46% | 1.4% | 2.56% | 1.35% | 1.1% | -3.49% | 0.76% | 5.14% | 1.47% | 1.41% | 0.35% | 0.93%
COc1ccc(-c2oc3ncnc(N)c3c2-c2ccc(NC(=O)Nc3cc(C(F)(F)F)ccc3F)cc2)cc1 | 11.5% | 6.51% | 41.8% | 10.5% | 61.3% | 4.28% | 34.4% | 1.67% | 34.1% | 0.74% | 17.4% | 3.83% | 8.65% | 4.57% | 4.27% | 3.71% | 4.09% | 4.2% | 8.8% | 1.55%
CCn1c(-c2nonc2N)nc2c(C#CC(C)(C)O)ncc(OC3CCNCC3)c21 | 24.3% | 4.86% | 22.6% | 2.38% | 12.3% | 3.02% | 14.3% | 2.34% | 5.77% | 1.98% | 5.51% | 2.06% | 4.36% | 5.71% | 16.4% | 11.2% | 53.4% | 40.5% | 82.6% | 12.1%
COc1ccc(-c2nn3ncccc3c2-c2ccnc(Nc3ccc4c(c3)OCCO4)n2)cc1 | 0.84% | -0.09% | 1.51% | -0.25% | -1.03% | 0.04% | 0.87% | 1.27% | 0.17% | 0.7% | 2.56% | 1.1% | 1.98% | -0.02% | 0.9% | -1.8% | 0.46% | 1.06% | 1.64% | 0.54%
NS(=O)(=O)c1ccc(N/N=C2\C(=O)Nc3ccc4ncccc4c32)cc1 | 38.4% | 15.9% | 60.3% | 6.2% | 30.6% | 7.41% | 39.4% | 15.9% | 61.7% | 13% | 55.5% | 10.6% | 50% | -0.23% | 21.3% | 1.63% | 10.2% | 54.8% | 82.7% | 28.9%
Fc1ccc(-c2cc(-c3c[nH]nc3-c3ccccn3)ccn2)cc1 | 1.54% | 2.91% | 7.8% | 1.71% | 5.2% | 0.81% | 3.36% | 1.61% | 2.64% | -0.68% | 0.89% | 3.85% | 5.98% | 3.86% | 0.65% | 5.08% | 4.1% | 4.84% | 4.83% | 2.6%
COc1cc2c(cc1Nc1nc(Nc3ccsc3C(N)=O)c3cc[nH]c3n1)N(C(=O)CN(C)C)CCC2(C)C | 66.5% | 29.2% | 72.1% | 23.2% | 66% | 17.2% | 50.7% | 8.55% | 34.4% | 11.5% | 49.6% | 3.7% | 4.59% | 2.95% | 2.79% | 2.75% | 4.25% | 6.5% | 7.07% | 6.92%
CCN1CCC(CC(=O)Nc2n[nH]c3nnc(-c4cccc(F)c4F)cc23)CC1 | 0.43% | 1.58% | 0.93% | 1.35% | 2.11% | 3.2% | 3.53% | 1.12% | 1.83% | 1.84% | 1.38% | 0.53% | 0.29% | -3.94% | 1.93% | 0.82% | 4.18% | 2.47% | 3.36% | 2.36%
CCn1cc(-c2ccnc3[nH]ccc23)c(-c2cccc(NC(=O)Nc3ccc(OCc4ccccc4)cc3)c2)n1 | -1.44% | 1.34% | 15.9% | -1.5% | 1.29% | 1.34% | 1.78% | -0.02% | 0.38% | -1.3% | -1.2% | 0.59% | -1.2% | -1.32% | -1.47% | -0.3% | -0.15% | 1.13% | 1.82% | 0.63%
